According to PubChem BioAssay:
Active and inactive are the calls of the source.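 The calls were made as follows, unless noted: active = primary screen hit whose calcium fluorescence ratio, in both repeats, exceeds the weak agonist control mean by 3 SD; inactive = the rest.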

test system: TRPC4 (transient receptor potential cation channel C4 beta), mouse; experiment: potentiation of DAMGO EC20 TRPC4 response – cell-based, second round, Fluo-4, HEK293 TRPC4beta/mu-opioid, 1 µM, confirmation (AID 2554;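 active = primary screen hit whose fluorescence ratio, in both repeats, exceeds the weak agonist control mean by 3 SD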); settings: DAMGO EC20, Fluo-4 calcium flux, at 1 µM; active compounds read high

Row | SMILES | outcome | potentiation
1 | CCCc1nc2oc3c(NCCCN(C)C)ncnc3c2c2c1CCCC2 | inactive | 
2 | O=C(/C=C/c1ccc(Cl)cc1)N(Cc1ccccc1)C1CCS(=O)(=O)C1 (stereo not drawn) | inactive | 
3 | COc1ccc(NS(=O)(=O)c2ccc3ccccc3c2)c2ncccc12 | inactive | 
4 | CN(C)S(=O)(=O)N1CCC(CCCC2CCN(S(=O)(=O)N(C)C)CC2)CC1 | inactive | 
5 | COc1cc(C2(c3ccc(O)c(OC)c3)C(=O)Nc3c(C)cc(Br)cc32)ccc1O | inactive | 
6 | COC(=O)C(CC(=O)Nc1cc(C)ccc1C)Nc1ccccc1OC (stereo not drawn) | inactive | 
7 | CC(C)CCc1noc(CN2CCN(c3ccc(Cl)cn3)CC2)n1 | inactive | 
8 | Cc1cc(OCCN2CCCC2)ccc1[N+](=O)[O-] |  | 11% (active)
9 | CSc1ccc(S(=O)(=O)NCC(=O)OCC(=O)N(C)Cc2ccccc2)cc1[N+](=O)[O-] | inactive | 
10 | O=C(COC(=O)c1ccccc1C(=O)N1CCN(c2ccccc2)CC1)Nc1ccc(F)cc1 | inactive | 
11 | CCCCCCCCCC[n+]1cccc2c3ccccc3ccc21 | inactive | 
12 | Cc1nn(-c2cc(C(F)(F)F)ccc2Cl)c2nc(C(Cl)(Cl)Cl)[nH]c(=O)c12 | inactive | 
13 | Cc1cc2oc(C(=O)N(Cc3cccs3)C3CCS(=O)(=O)C3)cc(=O)c2cc1Cl (stereo not drawn) | inactive | 
14 | CN(C)CCCN(C(=O)CCc1ccccc1)c1nc2ccc(F)cc2s1 | inactive | 
15 | Cc1ccc(C(=O)O)cc1N=Cc1cc(Br)cc(Br)c1O | inactive | 
16 | N=c1c2c3c(sc2ncn1Cc1ccccc1)CCCC3 | inactive | 
17 | Cn1c2ccccc2c(=O)c2c(=O)n(-c3ccccc3)c(-c3ccc(C(C)(C)C)cc3)nc21 | inactive | 
18 | CCCNc1nc2ccccc2n2c(C)nnc12 | inactive | 
19 | CC(C)NS(=O)(=O)c1ccc(NC(=O)C(C)Oc2ccc(C(=O)c3ccccc3)cc2)cc1 (stereo not drawn) | inactive | 
20 | O=C1C=CC(=O)N1CCNc1ncc(C(F)(F)F)cc1Cl | inactive | 

Row | SMILES | outcome | potentiation
21 | CCN1CCN(c2ccc(S(=O)(=O)N3CCCCC3)cc2NC(=O)c2cccc(F)c2)CC1 | inactive | 
22 | CCn1c2ccc(F)cc2c2nnc(NN)nc21 |  | 27% (active)
23 | CCCN1Cc2cccc(C(=O)N3CCN(c4cc(Cl)ccc4C)CC3)c2C1=O | inactive | 
24 | Cc1ccc2c(c1)C1CN(C)CCC1N2C(=S)NC(=O)c1ccc(Br)cc1 (stereo not drawn) | inactive | 
25 | CCCCN(CC)CCCNC(=O)c1cc2cc3ccc(C)cc3nc2o1 |  | 19% (active)
26 | COc1cc(NC(=O)CSc2ncnc3sc4c(c23)CCC(C)C4)c(C(=O)O)cc1OC (stereo not drawn) | inactive | 
27 | CN(CCCNC(=O)CCCOc1cc(=O)n(C)c2ccccc12)Cc1ccccc1 |  | 21% (active)
28 | O=S(=O)(NCC1NCCc2ccccc21)c1ccccc1 (stereo not drawn) | inactive | 
29 | Cc1cc(C)c2c(=O)n(CC(=O)Nc3cccc(Cl)c3C)sc2n1 | inactive | 
30 | O=C(Nc1ccnn1C1CCN(Cc2cc3ccccc3[nH]2)CC1)C1CCOC1 (stereo not drawn) | inactive | 
31 | CC(Oc1ccc(Cl)cc1Cl)C(=O)N(C)c1ccccc1 (stereo not drawn) | inactive | 
32 | O=C(C1=C[C@H](c2ccc(C(F)(F)F)cc2)C[C@H](OCCCCO)O1)N1CCOCC1 | inactive | 
33 | O=C(O)CCCN1C(=O)/C(=C\c2ccc(-c3nc4ccccc4s3)o2)SC1=S | inactive | 
34 | O=c1c2ccccc2nc(COc2ccccc2)n1/N=C/c1cc([N+](=O)[O-])ccc1O |  | 11% (active)
35 | O=C(CCN1CCN(Cc2ccccc2)CC1)Nc1cccc(Br)c1 |  | 21% (active)
36 | O=C(NC1CCCC1)c1cc2ccccc2o1 | inactive | 
37 | Cc1cc(/C=N/NC(=O)c2cccc([N+](=O)[O-])c2)c(C)n1-c1ccc(Cl)cc1Cl | inactive | 
38 | CCN(CC)c1ncnc2sc3c(c12)CCC3 | inactive | 
39 | CC(=O)c1nn(-c2cccc(Br)c2)cc1C(=O)c1cccc2ccccc12 | inactive | 

test system: TRPC4 beta (transient receptor potential cation channel C4), mouse; experiment: potentiation of DAMGO EC20 TRPC4 response – cell-based, Fluo-4, HEK293 TRPC4beta/mu-opioid, confirmation (AID 2555); settings: DAMGO EC20, Fluo-4 calcium flux, at 10 µM; active compounds read high

Row | SMILES | outcome | potentiation
40 | CCCc1nc2oc3c(NCCCN(C)C)ncnc3c2c2c1CCCC2 | inactive | 
41 | O=C(/C=C/c1ccc(Cl)cc1)N(Cc1ccccc1)C1CCS(=O)(=O)C1 (stereo not drawn) | inactive | 
42 | COc1ccc(NS(=O)(=O)c2ccc3ccccc3c2)c2ncccc12 | inactive | 
43 | CN(C)S(=O)(=O)N1CCC(CCCC2CCN(S(=O)(=O)N(C)C)CC2)CC1 |  | 11% (active)
44 | COc1cc(C2(c3ccc(O)c(OC)c3)C(=O)Nc3c(C)cc(Br)cc32)ccc1O |  | 22% (active)
45 | COC(=O)C(CC(=O)Nc1cc(C)ccc1C)Nc1ccccc1OC (stereo not drawn) | inactive | 
46 | CC(C)CCc1noc(CN2CCN(c3ccc(Cl)cn3)CC2)n1 | inactive | 
47 | Cc1cc(OCCN2CCCC2)ccc1[N+](=O)[O-] |  | 11% (active)
48 | CSc1ccc(S(=O)(=O)NCC(=O)OCC(=O)N(C)Cc2ccccc2)cc1[N+](=O)[O-] | inactive | 
49 | O=C(COC(=O)c1ccccc1C(=O)N1CCN(c2ccccc2)CC1)Nc1ccc(F)cc1 |  | 16% (active)
50 | CCCCCCCCCC[n+]1cccc2c3ccccc3ccc21 | inactive | 
51 | Cc1nn(-c2cc(C(F)(F)F)ccc2Cl)c2nc(C(Cl)(Cl)Cl)[nH]c(=O)c12 | inactive | 
52 | Cc1cc2oc(C(=O)N(Cc3cccs3)C3CCS(=O)(=O)C3)cc(=O)c2cc1Cl (stereo not drawn) |  | 40% (active)
53 | CN(C)CCCN(C(=O)CCc1ccccc1)c1nc2ccc(F)cc2s1 | inactive | 
54 | Cc1ccc(C(=O)O)cc1N=Cc1cc(Br)cc(Br)c1O | inactive | 
55 | N=c1c2c3c(sc2ncn1Cc1ccccc1)CCCC3 | inactive | 
56 | Cn1c2ccccc2c(=O)c2c(=O)n(-c3ccccc3)c(-c3ccc(C(C)(C)C)cc3)nc21 | inactive | 
57 | CCCNc1nc2ccccc2n2c(C)nnc12 | inactive | 
58 | CC(C)NS(=O)(=O)c1ccc(NC(=O)C(C)Oc2ccc(C(=O)c3ccccc3)cc2)cc1 (stereo not drawn) |  | 36% (active)
59 | O=C1C=CC(=O)N1CCNc1ncc(C(F)(F)F)cc1Cl | inactive | 

Row | SMILES | outcome | potentiation
60 | CCN1CCN(c2ccc(S(=O)(=O)N3CCCCC3)cc2NC(=O)c2cccc(F)c2)CC1 | inactive | 
61 | CCn1c2ccc(F)cc2c2nnc(NN)nc21 |  | 73% (active)
62 | CCCN1Cc2cccc(C(=O)N3CCN(c4cc(Cl)ccc4C)CC3)c2C1=O |  | 81% (active)
63 | Cc1ccc2c(c1)C1CN(C)CCC1N2C(=S)NC(=O)c1ccc(Br)cc1 (stereo not drawn) |  | 15% (active)
64 | CCCCN(CC)CCCNC(=O)c1cc2cc3ccc(C)cc3nc2o1 | inactive | 
65 | COc1cc(NC(=O)CSc2ncnc3sc4c(c23)CCC(C)C4)c(C(=O)O)cc1OC (stereo not drawn) | inactive | 
66 | CN(CCCNC(=O)CCCOc1cc(=O)n(C)c2ccccc12)Cc1ccccc1 |  | 14% (active)
67 | O=S(=O)(NCC1NCCc2ccccc21)c1ccccc1 (stereo not drawn) | inactive | 
68 | Cc1cc(C)c2c(=O)n(CC(=O)Nc3cccc(Cl)c3C)sc2n1 |  | 14% (active)
69 | O=C(Nc1ccnn1C1CCN(Cc2cc3ccccc3[nH]2)CC1)C1CCOC1 (stereo not drawn) | inactive | 
70 | CC(Oc1ccc(Cl)cc1Cl)C(=O)N(C)c1ccccc1 (stereo not drawn) | inactive | 
71 | O=C(C1=C[C@H](c2ccc(C(F)(F)F)cc2)C[C@H](OCCCCO)O1)N1CCOCC1 | inactive | 
72 | O=C(O)CCCN1C(=O)/C(=C\c2ccc(-c3nc4ccccc4s3)o2)SC1=S |  | 10% (active)
73 | O=c1c2ccccc2nc(COc2ccccc2)n1/N=C/c1cc([N+](=O)[O-])ccc1O |  | 23% (active)
74 | O=C(CCN1CCN(Cc2ccccc2)CC1)Nc1cccc(Br)c1 | inactive | 
75 | O=C(NC1CCCC1)c1cc2ccccc2o1 |  | 14% (active)
76 | Cc1cc(/C=N/NC(=O)c2cccc([N+](=O)[O-])c2)c(C)n1-c1ccc(Cl)cc1Cl | inactive | 
77 | CCN(CC)c1ncnc2sc3c(c12)CCC3 | inactive | 
78 | CC(=O)c1nn(-c2cccc(Br)c2)cc1C(=O)c1cccc2ccccc12 | inactive | 
